Laboratory results published in PubChem BioAssay (Tox21).
Records with an inconclusive call do not appear. The source holds several records for some structures; these can differ, active in one and inactive in another. Active and inactive are the calls of the source. Unless noted, calls follow the shape of the dose curve; as a rule, active = well fitted curve in the direction sought with a large enough effect in the repeat runs; inconclusive = weak or mixed curves; inactive = no such curve, though single readings can be large; an effect the other way counts as inactive or inconclusive.

How the values were obtained:
[1] = target: Peroxisome proliferator-activated receptor delta (Homo sapiens) (UniProt Q03181); assay: qHTS assay to identify small molecule agonists of the peroxisome proliferator-activated receptor delta (PPARd) signaling pathway (AID 743212; calls by dose curve)
How it was run: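 HEK293H UAS-bla reporter cells, human PPARd system; compounds delivered in DMSO after 5 h plating, then at 37 C. Beta-lactamase FRET read, 2 h RT substrate step.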

[2] = qHTS assay to identify small molecule agonists of the farnesoid-X-receptor (FXR) signaling pathway - cell viability counter screen (AID 743218); also: nearly all actives have a fitted effect of over 45% in size; also: potency is read from the fitted curve at half-maximal effect
How it was run: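 FXR-UAS-bla HEK 293T cells exposed to compounds for 16 h at 37C. Cytotoxicity read in the same wells by CellTiter-Glo luminescence after 30 min at room temperature, following the beta-lactamase FRET read.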

[3] = target: Bile acid receptor (Homo sapiens) (UniProt Q96RI1); assay: qHTS assay to identify small molecule agonists of the farnesoid-X-receptor (FXR) signaling pathway (AID 743220; active = well fitted activation curve with a large enough effect in the signal ratio in the repeat runs, not every such curve was filed as active; the % refers to the signal ratio)
How it was run: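 Beta-lactamase reporter under UAS control in GeneBLAzer FXR HEK 293T cells (5000/well) measured with LiveBLAzer FRET substrate after 2 h at room temperature. Compound exposure lasted 16 h at 37C.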

[4] = qHTS assay to identify small molecule antagonists of the farnesoid-X-receptor (FXR) signaling pathway - cell viability counter screen (AID 743221; active = well fitted cell-killing curve with a large enough effect in the repeat runs, not every such curve was filed as active; also: nearly all actives have a fitted effect of over 50% in size; also: potency is read from the fitted curve at half-maximal effect)
How it was run: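 CellTiter-Glo, 30 min RT, luminescence; same wells as the LiveBLAzer FRET read. Cells: FXR-UAS-bla HEK 293T. Treatment: compound with chenodeoxycholic acid 50 uM final, 16 h at 37 C.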

[5] = target: Vitamin D3 receptor (Homo sapiens) (UniProt P11473); assay: qHTS assay to identify small molecule agonists of the vitamin D receptor (VDR) signaling pathway (AID 743222; calls by dose curve)
How it was run: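 VDR-bla cells plated 4 h at 37 C, then exposed to compounds for 16 h at 37 C. Beta-lactamase reporter activity measured by fluorescence after 2 h room-temperature loading with LiveBLAzer B/G FRET substrate.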

[6] = target: Vitamin D3 receptor (Homo sapiens) (UniProt P11473); assay: qHTS assay to identify small molecule antagonists of the vitamin D receptor (VDR) signaling pathway (AID 743223; active = well fitted inhibition curve with a large enough effect in the signal ratio in the repeat runs, not every such curve was filed as active; the % refers to the signal ratio)
How it was run: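 After VDR-bla cells are plated and left 4 h at 37C, DMSO-dissolved compounds and 3 nM (final) calcitriol agonist are added. Incubation continues 16 h at 37C; FRET beta-lactamase substrate then develops 2 h at room temperature.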

[7] = target: Peroxisome proliferator-activated receptor delta (Homo sapiens) (UniProt Q03181); assay: qHTS assay to identify small molecule antagonists of the peroxisome proliferator-activated receptor delta (PPARd) signaling pathway (AID 743215; active = well fitted inhibition curve with a large enough effect in the signal ratio in the repeat runs, not every such curve was filed as active; the % refers to the signal ratio;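 also: cells stimulated with agonist L165041 at 300 nM final during compound exposure; series mostly up to about 62 µM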)
How it was run: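 PPARd-bla HEK293H cells (UAS-bla reporter) preincubated 5 h, then given compound plus 300 nM final L165041 agonist for 17 h at 37 C. Beta-lactamase activity read by LiveBLAzer B/G FRET substrate fluorescence after 2 h at room temperature.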

[8] = target: Bile acid receptor (Homo sapiens) (UniProt Q96RI1); assay: qHTS assay to identify small molecule antagonists of the farnesoid-X-receptor (FXR) signaling pathway (AID 743217; active = well fitted inhibition curve with a large enough effect in the signal ratio in the repeat runs, not every such curve was filed as active; the % refers to the signal ratio)
How it was run: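 FXR-UAS-bla HEK 293T cells (beta-lactamase reporter) given compound plus chenodeoxycholic acid (50 uM final), 16 h at 37C. LiveBLAzer B/G FRET substrate added for 2 h at room temperature; fluorescence read.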

[9] = qHTS assay to identify small molecule antagonists of the peroxisome proliferator-activated receptor delta (PPARd) signaling pathway - cell viability counter screen (AID 743213); also: nearly all actives have a fitted effect of over 50% in size; also: potency is read from the fitted curve at half-maximal effect
How it was run: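 In this counter screen, HEK293H cells carrying a UAS-beta-lactamase reporter are co-treated with test compounds and 300 nM L165041 (final) for 17 h at 37 C; cell viability is quantified by CellTiter-Glo luminescence.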

[10] = qHTS assay to identify small molecule agonists of the peroxisome proliferator-activated receptor delta (PPARd) signaling pathway - cell viability counter screen (AID 743211); also: nearly all actives have a fitted effect of over 55% in size
How it was run: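 Multiplexed format: after the 2 h room-temperature LiveBLAzer B/G FRET step, CellTiter-Glo was added to the same wells. Luminescence after 30 min gave cell viability; compound exposure was 17 h at 37C.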

Measured: Potency

Sequence of Peroxisome proliferator-activated receptor delta (Homo sapiens) (Q03181 whole entry, looked up): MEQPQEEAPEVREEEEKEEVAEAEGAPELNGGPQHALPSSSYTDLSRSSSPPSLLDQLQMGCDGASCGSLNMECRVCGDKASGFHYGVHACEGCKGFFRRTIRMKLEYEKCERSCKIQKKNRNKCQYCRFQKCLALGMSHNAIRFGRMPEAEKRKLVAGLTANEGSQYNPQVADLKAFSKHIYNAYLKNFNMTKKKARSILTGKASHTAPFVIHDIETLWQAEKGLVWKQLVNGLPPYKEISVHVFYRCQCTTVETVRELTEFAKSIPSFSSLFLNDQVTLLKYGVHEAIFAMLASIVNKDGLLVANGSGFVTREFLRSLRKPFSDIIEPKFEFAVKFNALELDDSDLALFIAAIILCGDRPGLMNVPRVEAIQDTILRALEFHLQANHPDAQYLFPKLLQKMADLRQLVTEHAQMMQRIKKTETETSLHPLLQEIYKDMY
Sequence of Vitamin D3 receptor (Homo sapiens) (P11473 whole entry, looked up): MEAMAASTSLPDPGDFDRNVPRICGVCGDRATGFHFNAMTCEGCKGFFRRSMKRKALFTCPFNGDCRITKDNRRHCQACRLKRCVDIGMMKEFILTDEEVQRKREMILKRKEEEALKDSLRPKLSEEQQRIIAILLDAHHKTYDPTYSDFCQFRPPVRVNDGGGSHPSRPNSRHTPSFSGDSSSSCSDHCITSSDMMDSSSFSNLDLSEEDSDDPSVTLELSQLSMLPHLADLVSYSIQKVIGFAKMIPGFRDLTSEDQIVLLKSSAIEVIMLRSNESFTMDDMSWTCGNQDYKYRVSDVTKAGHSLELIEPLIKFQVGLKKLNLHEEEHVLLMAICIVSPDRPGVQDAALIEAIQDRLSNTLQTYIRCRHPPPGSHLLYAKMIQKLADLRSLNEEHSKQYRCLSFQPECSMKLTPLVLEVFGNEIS
Sequence of Bile acid receptor (Homo sapiens) (Q96RI1 whole entry, looked up): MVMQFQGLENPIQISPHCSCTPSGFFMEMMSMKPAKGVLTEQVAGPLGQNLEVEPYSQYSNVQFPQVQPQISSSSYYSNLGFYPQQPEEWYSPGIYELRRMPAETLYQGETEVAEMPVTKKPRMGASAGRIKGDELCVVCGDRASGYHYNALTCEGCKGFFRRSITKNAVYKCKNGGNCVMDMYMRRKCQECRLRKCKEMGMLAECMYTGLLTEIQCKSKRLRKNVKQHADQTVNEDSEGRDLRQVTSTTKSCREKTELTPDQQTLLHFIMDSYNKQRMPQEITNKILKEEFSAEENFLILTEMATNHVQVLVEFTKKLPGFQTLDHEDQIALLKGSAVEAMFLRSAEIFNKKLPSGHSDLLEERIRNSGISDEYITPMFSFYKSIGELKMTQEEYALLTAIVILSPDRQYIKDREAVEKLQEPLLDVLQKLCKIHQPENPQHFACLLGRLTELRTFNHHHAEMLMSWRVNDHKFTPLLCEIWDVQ

CCOP(=S)(OCC)Oc1cc(Cl)c(Br)cc1Cl
inactive: [1] | [2] | [3] | [4] | [5] | [6]

COP(=S)(OC)Oc1ccc([N+](=O)[O-])cc1Cl
inactive: [1] | [7] | [2] | [4]

N#Cc1cc(I)c(O)c(I)c1
inactive: [4] | [5]

O=S1(=O)OC(c2cc(Br)c(O)c(Br)c2)(c2cc(Br)c(O)c(Br)c2)c2ccccc21
inactive: [1] | [7] | [8] | [3] | [5]

O=C(NC(=O)c1c(F)cccc1F)Nc1cc(Cl)c(Oc2ncc(C(F)(F)F)cc2Cl)c(Cl)c1
active: [2] 37.3 µM
inactive: [9] | [7]

NCCCNCCCN
inactive: [5]
active: [9] 49.7 µM

CC(C)N(C(=O)COc1nnc(C(F)(F)F)s1)c1ccc(F)cc1
inactive: [1] | [3] | [4]

O=C(CBr)Nc1ccc(Cl)cc1C(=O)c1ccccc1F
inactive: [1] | [9] | [2] | [4] | [5]

CC(C)(C)c1cc([N+](=O)[O-])cc([N+](=O)[O-])c1O
inactive: [9] | [5]

CCCC(Cn1cncn1)c1ccc(Cl)cc1Cl (configuration not stated)
not listed: [6] | [8] | [10]
inactive: all other assays above

COP(=S)(Oc1cc(Cl)c(Br)cc1Cl)c1ccccc1 (configuration not stated)
inactive: [1] | [9] | [4] | [5] | [6]

C=C(C#N)CCC#N
inactive: [10] | [4] | [5]

CC(C)(C)C(O)C(Oc1ccc(Cl)cc1)n1cncn1 (configuration not stated)
inactive: [4]

[CH3][Sn]([CH3])([Cl])[Cl]
inactive: [9] | [5]
55.9 µM (active) and inactive: [2] | [4]

COP(=O)(OC)O/C(=C/Cl)c1cc(Cl)c(Cl)cc1Cl
inactive: [1] | [9] | [8] | [2] | [3] | [4]

O=C(O)C(F)(F)C(F)(F)C(F)(F)C(F)(F)C(F)(F)C(F)(F)C(F)(F)C(F)(F)C(F)(F)F
inactive: [1] | [9] | [7] | [4]

O=C1NCN(c2ccccc2)C12CCN(CCCOc1ccc(F)cc1)CC2
inactive: [1] | [9] | [7] | [3] | [5]

CCOP(=S)(OCC)SCn1nnc2ccccc2c1=O
active: [9] 54.9 µM | [2] 43.6 µM

C=CC(=O)NCNC(=O)C=C
inactive: [10] | [4] | [5]

CC[C@H]1C[C@H]2[C@@H]3CCC4=CC(=O)CC[C@@H]4[C@H]3CC[C@]2(C)[C@H]1O
inactive: [1] | [9] | [4]

COc1nn(CSP(=S)(OC)OC)c(=O)s1
inactive: [10] | [3] | [4]

CCCCC(CC)COP(=O)(Oc1ccccc1)Oc1ccccc1 (configuration not stated)
inactive: [1] | [9] | [2] | [3] | [5] | [6]

COc1ccc(-c2ccccc2)cc1NNC(=O)OC(C)C
inactive: [10] | [3] | [5]

CN(C)c1ccc(N(C)C)cc1
inactive: [9] | [8] | [2] | [3] | [4]
